Experiment [1] in a line: inhibitors of TNFa-induced NFkB p65 translocation, primary screen, imaging, HUVEC, MLSMR starter and 10KST1 sets (AID 438;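 active = inhibition above 20% together with a positive visual image hit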;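 note: compound added about 3h40 before a 20 min TNFalpha stimulation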;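 for inhibition: signal is the nuclear over cytoplasmic p65 intensity ratio per well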). The following applies: HUVEC TNFa-induced p65 nuclear translocation; cell count: measured here: nuclei count (cytotoxicity indicator), at 2.08 µM; inhibition: at 2 µM, stronger effect = higher value, 0% TNFa-plus-vehicle, 100% no-TNFa wells.
Experiment [2] can be described thus: inhibitors of mutant huntingtin aggregation, primary screen, imaging, exon1htt(103Q)mCFP cells, high-content imaging (AID 483;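 active = visual image review flags a hit and inhibition of aggregation exceeds 20%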;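 note: compound exposure lasted 3 days before fixation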;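 for nuclei count: percent of the per-plate median nuclei count of sample wells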). The following applies: exon1htt(103Q)mCFP cell line, aggregate imaging, at 2 µM; inhibition of aggregation: stronger effect = higher value; nuclei count: measured here: cell count, toxicity.
Experiment [3] is described as follows: inhibitors of E-selectin induction by TNFa, primary screen, imaging, HUVEC, immunofluorescence, MLSMR starter and 10KST1 sets (AID 487;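 active = visually confirmed hit in the image check and inhibition above 20%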;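 for inhibition: signal is fraction of cell area covered by stained E-selectin grains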;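 for nuclei count: 100% = median nuclei count of all wells on the same plate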). The note with it: HUVEC TNFalpha-induced E-selectin immunofluorescence imaging, at 2 µM; inhibition: stronger effect = higher value; nuclei count: measured here: cell number, toxicity.
Experiment [4] concerns the target Voltage-gated potassium channel subunit beta-2 (Rattus norvegicus) (UniProt P62483). Briefly: KvBeta enzyme negative modulators, primary screen, biochemical, NADPH fluorescence (AID 622;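 active = fluorescence slope higher than the sample average by over 3 SD, cut at about -0.22 in these data, passing the limit was not always enough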;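 note: slope of raw intensity against log time taken from 70 to 1610 s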). The note with it: recombinant KvBeta, 4-cyanobenzaldehyde reduction, at 10 µM, stronger effect = higher value.
For experiment [5] the target is unchanged. Briefly: KvBeta positive modulators, primary screen, biochemical, NADPH fluorescence (AID 623;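 active = NADPH fluorescence slope more negative than the mean of all samples by about 3 SD, 99.7% confidence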;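 note: fluorescence intensity change per second fitted from 20 to 320 s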). The note with it: Recombinant KvBeta, NADPH fluorescence decrease slope, 10 min; at 10 µM; stronger effect = lower value.
The target of experiment [6] is Alpha-2C adrenergic receptor (Homo sapiens) (UniProt P18825). Description: modulators of alpha2C/GIRK thallium flux, primary screen, cell-based, HEK293 alpha2C/GIRK1/2 (AID 624;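 active = fluorescence slope after compound addition differing from the mean of all screened samples at 99.7% confidence, in either direction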;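 note: slope of fluorescence ratio to pre-addition baseline per second over 15 to 24 s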). The note with it: thallium flux BTC fluorescence, at 10 µM, actives lie on both sides.
Experiment [7] in a line: inhibitors of Sendai virus-induced IRF3 signaling, primary screen, TLR/RLR signaling modifier project, cell-based, Sendai virus stimulus, luciferase, 10K MLSCN set (AID 602276;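 active = inhibition at or above 50% at 10 µM; inactive = inhibition below 50%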;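 note: firefly luciferase from ISG56 promoter only with Renilla not read in this screen; 0% = Sendai virus plus DMSO and 100% = medium plus DMSO without virus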). The note with it: HEK293 RL24 IRF3 luciferase reporter, at 10 µM, stronger effect = higher value. For orientation: In a reporter assay the amount or activity of a reporter protein is the signal.
Experiment [8] is described as follows: inhibitors of poly I:C-induced TLR3 signaling, primary screen, cell-based, poly I:C stimulus, luciferase, 10K MLSCN set (AID 602277). The note with it: HEK293-TLR3 RL24 IRF3 luciferase reporter, at 10 µM, stronger effect = higher value.

Structures are written as SMILES. The source made the active and inactive calls.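 Rule for the calls, unless noted: active = inhibition of the reporter signal at or above 50%; inactive = inhibition below 50%.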

The results in this text go back to PubChem BioAssay.

Chain of Alpha-2C adrenergic receptor (Homo sapiens) (P18825 whole entry, looked up): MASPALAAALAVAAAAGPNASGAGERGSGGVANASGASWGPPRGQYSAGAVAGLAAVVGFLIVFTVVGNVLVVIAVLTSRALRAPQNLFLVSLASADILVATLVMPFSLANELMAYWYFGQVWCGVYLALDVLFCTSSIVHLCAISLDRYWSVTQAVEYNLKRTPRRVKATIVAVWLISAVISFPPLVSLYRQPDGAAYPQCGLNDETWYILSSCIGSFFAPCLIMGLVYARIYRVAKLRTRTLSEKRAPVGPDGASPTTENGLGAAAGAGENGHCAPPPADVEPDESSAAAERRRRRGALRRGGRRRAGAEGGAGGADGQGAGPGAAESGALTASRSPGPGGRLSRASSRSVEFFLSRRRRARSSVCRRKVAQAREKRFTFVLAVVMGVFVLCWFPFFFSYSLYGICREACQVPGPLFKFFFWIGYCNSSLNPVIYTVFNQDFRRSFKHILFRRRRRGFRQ
Chain of Voltage-gated potassium channel subunit beta-2 (Rattus norvegicus) (P62483 whole entry, looked up): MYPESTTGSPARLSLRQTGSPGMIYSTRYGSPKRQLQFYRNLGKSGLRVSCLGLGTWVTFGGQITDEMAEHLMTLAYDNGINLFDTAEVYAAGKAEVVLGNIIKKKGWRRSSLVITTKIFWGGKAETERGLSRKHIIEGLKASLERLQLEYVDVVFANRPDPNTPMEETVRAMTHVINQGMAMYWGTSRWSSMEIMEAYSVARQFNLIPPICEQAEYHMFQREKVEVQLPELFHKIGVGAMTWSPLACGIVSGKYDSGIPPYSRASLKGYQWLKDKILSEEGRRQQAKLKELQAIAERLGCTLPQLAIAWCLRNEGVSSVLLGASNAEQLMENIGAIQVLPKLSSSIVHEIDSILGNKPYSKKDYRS

The term inhibition denotes the change of the read-out against control, counted positive when it falls. As to `O=C(c1ccco1)N1CCN(C2=NS(=O)(=O)c3ccccc32)CC1`, in experiment [1], the cell count was 596. For the same compound, the inhibition in experiment [1] was -18.6% (inactive); in experiment [3] it was -3% (inactive); in experiment [7], 4.61% (inactive); in experiment [8] it was 31.2% (inactive). In addition, the inhibition of aggregation in experiment [2] is -11.3% (inactive). For the same compound, the nuclei count in experiment [2] came to 105%; in experiment [3], 104%. Besides, the fluorescence slope in experiment [4] was -0.463 (inactive). Further, the NADPH fluorescence slope in experiment [5] was -1.3e-05 (inactive). Further, in experiment [6], the slope is 0.00424 (inactive).

Consider `O=C(O)C1CCCCC1C(=O)NCCc1ccccc1` (stereo not given), for which the cell count in experiment [1] turned out to be 350. In addition, the inhibition is 4.6% (inactive) in experiment [1], -165% (inactive) in experiment [3], -15.8% (inactive) in experiment [7] and -11.5% (inactive) in experiment [8]. In addition, in experiment [2], the inhibition of aggregation is 14.3% (inactive). Besides, the values for the nuclei count in experiment [2] and in experiment [3] were 99.3% and 103%, respectively. Besides, the fluorescence slope in experiment [4] was -0.535 (inactive). Further, in experiment [5], the NADPH fluorescence slope was -5.8e-05 (inactive). In addition, the slope in experiment [6] is 0.00513 (inactive).

In the case of `CCOC(=O)c1ccc(S(=O)(=O)Nc2cc(C(C)(C)C)no2)cc1`, in experiment [1], the cell count stood at 551. In addition, the inhibition in experiment [1] was -10.3% (inactive); in experiment [3] it was -194% (inactive); in experiment [7], -7.27% (inactive); in experiment [8] it was -2.9% (inactive). Moreover, the inhibition of aggregation in experiment [2] is 5.8% (inactive). The nuclei count in experiment [2] came to 108%; in experiment [3], 152%. Also, the fluorescence slope in experiment [4] is -0.612 (inactive). The NADPH fluorescence slope in experiment [5] is 5.6e-06 (inactive). Further, in experiment [6], the slope was 0.00811 (inactive).

For `C=CCN(C(=O)CNS(=O)(=O)c1ccccc1)C(C(=O)NCCOC)c1ccncc1` (stereo not given), the cell count in experiment [1] was 543. For the same compound, the inhibition in experiment [1] is -18.3% (inactive); in experiment [3] it was 7.6% (inactive); in experiment [7], 11% (inactive); in experiment [8], 5.34% (inactive). Moreover, the inhibition of aggregation in experiment [2] was 18.4% (inactive). Moreover, the nuclei count in experiment [2] turned out to be 93.8%; in experiment [3] it was 80.2%. For the same compound, the fluorescence slope in experiment [4] is -0.478 (inactive). Besides, the NADPH fluorescence slope in experiment [5] is 3.8e-06 (inactive). Moreover, the slope in experiment [6] is 0.00567 (inactive).

For the compound `Cc1ccc(-n2c(-c3ccncc3)nnc2-c2cccs2)cc1`, the cell count in experiment [1] is 456. Besides, the inhibition in experiment [1] was -3.2% (inactive); in experiment [3], -55.2% (inactive); in experiment [7], 11.8% (inactive); in experiment [8], 12.5% (inactive). The inhibition of aggregation in experiment [2] is -22.5% (inactive). Moreover, the nuclei count is 104% in experiment [2] and 119% in experiment [3]. Further, in experiment [4], the fluorescence slope is -0.384 (inactive). For the same compound, in experiment [5], the NADPH fluorescence slope was -4.2e-05 (inactive). The slope in experiment [6] was 0.0046 (inactive).

Turning to `CCCn1cc(SCC(N)=O)c2ccccc21`, the cell count in experiment [1] is 743. Further, the inhibition in experiment [1] was -8% (inactive); in experiment [3] it was -33.9% (inactive); in experiment [7], 13.5% (inactive); in experiment [8], 27.7% (inactive). Moreover, in experiment [2], the inhibition of aggregation is -1.3% (inactive). For the same compound, the nuclei count in experiment [2] was 107%; in experiment [3], 113%. Besides, the fluorescence slope in experiment [4] is -0.382 (inactive). Further, in experiment [5], the NADPH fluorescence slope is -6.4e-06 (inactive). In experiment [6], the slope was 0.00614 (inactive).

As to `CCN(CC)c1ccc(/C=N/n2nnnc2N)c(O)c1`, the cell count in experiment [1] was 428. Also, the inhibition in experiment [1] is -1.1% (inactive); in experiment [3] it was -29.5% (inactive); in experiment [7], 4.84% (inactive); in experiment [8], 1.57% (inactive). Further, the inhibition of aggregation in experiment [2] was -13.8% (inactive). For the same compound, the nuclei count in experiment [2] is 101%; in experiment [3], 130%. Also, in experiment [4], the fluorescence slope is -0.413 (inactive). The NADPH fluorescence slope in experiment [5] is 6.9e-05 (inactive). For the same compound, the slope in experiment [6] was 0.00627 (inactive).

Take `CCCCCn1c(CN2CCN(c3cccc(Cl)c3)CC2)nc2c1c(=O)n(C)c(=O)n2C`: the cell count in experiment [1] is 775. For the same compound, the inhibition in experiment [1] is 0.9% (inactive); in experiment [3], -32.5% (inactive); in experiment [7], -3% (inactive); in experiment [8], -10.4% (inactive). The inhibition of aggregation in experiment [2] was -13% (inactive). The nuclei count came out at 109% in experiment [2] and 113% in experiment [3]. In experiment [4], the fluorescence slope was -0.371 (inactive). The NADPH fluorescence slope in experiment [5] is -6e-05 (inactive). In experiment [6], the slope is 0.00648 (inactive).

With `COc1cccc(OCC(=O)Nc2ccccc2C(N)=O)c1`, the cell count in experiment [1] worked out at 681. Besides, the inhibition in experiment [1] was 0.4% (inactive); in experiment [3] it was -73.4% (inactive); in experiment [7] it was -50.2% (inactive); in experiment [8], -121% (inactive). Besides, the inhibition of aggregation in experiment [2] is 9.9% (inactive). The results for the nuclei count in experiment [2] and in experiment [3] were 104% and 110%, respectively. For the same compound, in experiment [4], the fluorescence slope is -0.517 (inactive). Also, the NADPH fluorescence slope in experiment [5] is 1.4e-05 (inactive). In experiment [6], the slope was 0.00589 (inactive).

As for `CCOC(=O)c1ccccc1NC(=O)N1CCn2c(C)ccc2C1CC` (stereo not given), the cell count in experiment [1] was 383. Further, the inhibition in experiment [1] was 2.8% (inactive); in experiment [3], -50.1% (inactive); in experiment [7], -0.392% (inactive); in experiment [8], 8.3% (inactive). Further, the inhibition of aggregation in experiment [2] was -42% (inactive). Moreover, the nuclei count in experiment [2] turned out to be 105%; in experiment [3], 110%. Besides, the fluorescence slope in experiment [4] is -0.579 (inactive). Besides, the NADPH fluorescence slope in experiment [5] is -3.2e-05 (inactive). Further, the slope in experiment [6] was 0.00545 (inactive).
